# From PubChem
# Rows were chosen to be rich in hits. Some 4.1% of all compounds tested hit in one or more screens of this group.
# ALR inh: human ALR oxidase inhibition via reduced H2O2. purified ALR, DTT oxidation, H2O2 HRP-luminol luminescence. inhibition, % (no concentration beside the values). hit rate 3.8% among 290,000. AID 485317;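 active means mean replicate inhibition above about 79%, with every replicate also reaching it, limit read from the data; inconclusive means only one of the two criteria met; inactive means mean below limit and not every replicate reaching it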
# Target sequence (P55789 whole entry, looked up): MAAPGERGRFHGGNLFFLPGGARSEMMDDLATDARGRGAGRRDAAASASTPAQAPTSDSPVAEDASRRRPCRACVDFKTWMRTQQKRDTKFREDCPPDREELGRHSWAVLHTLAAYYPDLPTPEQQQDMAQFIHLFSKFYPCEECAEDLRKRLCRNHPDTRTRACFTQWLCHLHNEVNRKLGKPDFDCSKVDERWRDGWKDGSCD
# HIV Env fusion: HIV envelope-mediated fusion inhibition; hit rate 1.1% among 360,000; inhibition, % at 12.3 µM; HeLa-JRFL Env/CEM21 cell fusion, luciferase;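 active means mean replicate inhibition score of at least 50 and every replicate individually at or above 50; inconclusive means only one of the two criteria met; inactive means mean below 50 and not all replicates reaching 50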;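 further: 0% = plate neutral controls and 100% = maraviroc near 300 nM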
# PglD inh: inhibitors of Campylobacter jejuni PglD acetyltransferase. hit rate 0.098% among 360,000. inhibition, % at 12.5 µM. AID 602405. purified PglD enzyme, DTNB colorimetric CoA detection; in the data active means inhibition above about 16%, passing the limit was not always enough; inconclusive means no clear call, values can overlap the other calls
# F508del corr: CFTR F508del correction in bronchial cells; CFBE cells, YFP halide quenching; stimulated with forskolin plus potentiator P3; % fluorescence drop versus neutral controls; hit rate 0.36% among 350,000; activity (quench increase), % at 7.58 µM; AID 720511;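 active means mean added fluorescence quench of at least 8% versus neutral control, with both replicates also reaching 8%; inconclusive means only one of the mean or replicate conditions met; inactive means mean below 8% and not both replicates reaching 8%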;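 further: cells transiently co-express mutant CFTR-F508del with the halide-sensitive YFP; corrector assay measuring rescue of mutant channel to the surface after 24 h compound exposure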
# NSD2 inh: inhibitors of human histone methyltransferase NSD2; O96028; NSD2 peptide methylation, AlphaScreen, 120 min; inhibition, % at 12.5 µM; hit rate 0.54% among 310,000; AID 743445; in the data active means inhibition above about 50%
# CASP6 VEID inh: inhibitors of human caspase-6. purified caspase-6, Z-VEID-R110 cleavage fluorescence. inhibition, % at 12.5 µM. hit rate 0.53% among 350,000. AID 686996;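 active means mean inhibition across replicates at least about 35%, with every replicate also reaching that limit, limit read from the data; inconclusive means only one of the two criteria met; inactive means neither criterion met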;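 further: 0% = median of neutral control wells and 100% = no fluorescence left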
# Target sequence (P55212 24-179 limits assumed): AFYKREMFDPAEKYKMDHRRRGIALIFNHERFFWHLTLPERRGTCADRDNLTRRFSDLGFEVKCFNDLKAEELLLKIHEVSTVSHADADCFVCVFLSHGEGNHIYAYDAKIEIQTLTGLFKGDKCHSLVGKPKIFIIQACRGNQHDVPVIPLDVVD
# Target sequence (P55212 194-293 limits assumed): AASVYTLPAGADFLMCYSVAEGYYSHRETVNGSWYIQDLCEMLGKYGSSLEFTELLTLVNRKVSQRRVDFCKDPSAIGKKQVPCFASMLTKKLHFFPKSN
# * hit, by the source's call; ? = inconclusive; · = not tested or not shown; [ ] = another dose, or the depositor's remark.
SMILES,ALR inh,HIV Env fusion,PglD inh,F508del corr,NSD2 inh,CASP6 VEID inh
O=C1CC(c2ccsc2)c2ccc3ccccc3c2N1 (stereo unspecified),0,33,·,2,1,2
CC1CCN(C2=C(NS(=O)(=O)c3ccccc3)C(=O)c3ccccc3C2=O)CC1,-26,22,·,0,49,11
O=c1[nH]c(/C=C/c2ccccc2)c([N+](=O)[O-])c(=O)[nH]1,14,1,-151,1,2,7
Cc1cccc(CS(=O)(=O)c2ncc(Cl)c(C(=O)NCc3ccccc3)n2)c1,-1,44,4,-1,7,5
COCC(=O)Nc1ccc2c(c1)OC[C@@H](C)N(Cc1ccccc1)C[C@H](C)[C@@H](OC)CN(C)C2=O,·,·,3,-1,·,-2
Cc1ccc2c(c1)CCCN2CC(=O)N(C)c1c(N)n(Cc2ccccc2)c(=O)[nH]c1=O,91*,·,-3,1,4,-16
CCCCSCCCNC(=O)CS(=O)Cc1nc(-c2cccc(C)c2)oc1C (stereo unspecified),99*,14,-3,·,1,·
Nc1ccc(NS(=O)(=O)c2ccccc2)cc1,100*,-1,2,-3,1,-1
Cc1ccc2nc(SCC(=O)Nc3ccc4c(c3)OCCO4)nc(=O)n2c1,98*,-3,4,1,·,3
COc1cc2c[n+](C)c3c4ccccc4ccc3c2cc1OC,·,36,·,9.7*,15,-20
Cc1nc2cc3sc(C)nc3cc2s1,-36,-22,0,-1,-1,-3
COc1cccc(Nc2nc(CN)cs2)n1,·,57*,-4,7,1,-3
CCS(=O)(=O)C1=NN2C(=N)/C(=C\c3ccc(SCc4ccco4)o3)C(=O)N=C2S1,·,-44,·,·,95*,·
CCn1c(CSc2nc3ccccc3[nH]2)nc2cc(C(=O)O)ccc21,58,16,-5,·,3,·
COc1ccc(-c2nc(=S)[nH][nH]2)cc1OC,100*,-15,·,4,-2,2
Nn1c(SCC(=O)Nc2ccc(N3CCOCC3)cc2)nnc1-c1cccc(F)c1,99*,-3,8,2,0,0
CCCn1c2ccccc2c2nnc(SCCN3CCOCC3)nc21,96*,11,-1,·,-2,43*
O=C(CN1CCN(S(=O)(=O)c2ccc(F)c(Cl)c2)CC1)N1CCc2ccccc2C1,·,7,-6,16*,2,-3
COc1ccccc1NC(=O)CN1CCN(CC(=O)Nc2ccccc2Cl)CC1,3,20,-1,0,-3,-2
CC(C)COC(=O)N(C)C[C@H]1OCc2ccccc2-c2c(n(C)c3ccccc23)C(=O)N([C@H](C)CO)C[C@@H]1C,·,62*[16.7 µM],-2,1,·,4
COc1ccc(Br)cc1CSC(=N)N,99*,-8,·,3,0,-3
S=C1NC2(CCCCC2)NN1c1ccccc1,98*,0,1,-1,-6,1
Cc1noc(C)c1NC(=O)N(C)C[C@@H]1OCc2cnnn2CCCC(=O)N([C@H](C)CO)C[C@H]1C,·,·,1,-1,·,0
Cc1nc(NC(=O)CSc2nc(N)cc(N)n2)sc1C,94*,-5,-9,-1,11,0
C[C@@H]1CCCCO[C@@H](CN(C)S(=O)(=O)c2ccc(Cl)cc2)[C@H](C)CN([C@@H](C)CO)C(=O)c2cc(NS(C)(=O)=O)ccc2O1,·,4[16.7 µM],-3,1,·,2
SMILES,ALR inh,HIV Env fusion,PglD inh,F508del corr,NSD2 inh,CASP6 VEID inh
CNC[C@@H]1Oc2ccc(NC(=O)Nc3ccc(F)cc3)cc2CC(=O)N([C@@H](C)CO)C[C@H]1C,·,·,-4,-2,·,-1
CCCCC(=NCCc1c(C)[nH]c2ccc(OC)cc12)C1=C(O)CC(c2ccccc2)CC1=O (stereo unspecified),·,-248,·,11*,-5,-3
O=C(CSc1nc2c(c(=O)n1-c1ccc(Br)cc1)SCC2)Nc1nccs1,99*,·,-4,·,1,·
Cc1ccc2nc3c(c(Nc4ccccc4)c2c1)CCC3,97*,10,·,-2,0,-1
FC(F)(F)c1nc(-c2ccncc2)ncc1-c1nnnn1-c1ccccc1,-4,-18,·,·,2,·
CC(=O)N1[C@@H]2c3ccc(C4=CCCC4)c(=O)n3C[C@H]1[C@H](CO)[C@H]2C(=O)NC1CCCC1,·,·,·,-2,·,0
CC(C)CC#Cc1ccc2c(c1)O[C@@H](CN(C)Cc1ccncc1)[C@@H](C)CN([C@@H](C)CO)S2(=O)=O,·,16[16.7 µM],-1,2,·,0
CCOC(=O)CC1CCCCN1Cc1nc(-c2ccc(F)c(OC)c2)oc1C (stereo unspecified),-4,-2,7,·,1,·
CCn1c(SCC(=O)Nc2ccc(C)cc2)nc2sc3c(c2c1=O)CCN(C)C3,99*,16,2,1,-1,2
Cc1[nH]n(-c2ccccc2)c(=O)c1/C=N/NC(=O)c1ccc(O)cc1O,·,·,-3,·,0,0
CCOc1ccc(NC(=O)c2cc(OC)nc3ccccc23)cc1,1,-333,·,11*,5,-1
CN1CCc2ccccc2Cc2[nH]c3ccccc3c2CC1,31,71*,0,-4,·,-5
